Source: PubChem
mHTT-CaM PPI inh: mutant huntingtin-calmodulin interaction inhibitors – biochemical, AlphaScreen, primary screen | P42858 | AlphaScreen His-mHTT/GST-CaM binding, luminescence | inhibition, % at 15 µM | hit rate 3.6% among 190,000 | AID 1671202, 2021;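 further: 0% = both proteins with DMSO and 100% = one protein alone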
Pf apPOL block: Pf-apPOL inhibitors, biochemical, fluorescence; inhibition, % at 10 µM; AID 1794808, 2022; hit rate 0.25% among 210,000; Recombinant Pf-apPOL, molecular beacon fluorescence, 1.5 h; Plasmodium falciparum apicoplast DNA polymerase (apPOL)
* = called active by the depositor; . = not tested or not shown; ! = repeats disagree. The full list was thinned out, with hits kept by preference. No stated cut-off is given here; in the data, active means inhibition above about 50%; inactive means the rest.

SMILES | mHTT-CaM PPI inh | Pf apPOL block
Clc1ccc(Nc2nc(Oc3ccccc3)nc(N3CCOCC3)n2)cc1 | -2.0 | -2.8
O=C(C1CN(S(=O)(=O)c2ccccc2)CCN1S(=O)(=O)c1ccccc1)N1CCOCC1 (centres undefined) | -3.4 | 3.6
Cc1ccc(Cc2c(C)nc3c(C(=O)NCCC(C)C)c[nH]n3c2=O)cc1 | 14.0 | -7.9
CCn1c(C2CCN(C(=O)Nc3cccc(Cl)c3)CC2)cc(=O)n2nccc12 | 3.2 | -0.3
COc1cc(C)c(C)cc1S(=O)(=O)Nc1cccc(-c2ccc(N3CCCC3)nn2)c1 | 76.6* | -3.1
COc1cccc(N=Cc2cc([N+](=O)[O-])cc(OC)c2O)c1 | 76.0* | 8.2
Cc1ccccc1CNc1ccc2c(c1)OCO2 | 90.9* | 5.6
Cc1c(C(=O)O)c(-c2ccccc2)nn1-c1ccccc1 | 0.4 | -5.1
O=C(c1ccccc1)N1CCCC(c2ccnc(-c3ccccc3)n2)C1 (centres undefined) | 31.1 | -2.7
CC(=NNc1nnc(-c2ccccc2)c(-c2ccccc2)n1)c1ccco1 | . | -3.1
COc1ccc(-c2nc3cccnc3n2C2CCN(C(=O)NC(C)C)C2)cc1 (centres undefined) | 0.9 | -2.9
COCCCNC(=O)C1CCN(Cc2cc3ccccc3n2Cc2ccc(C)cc2)CC1 | 76.2* | -4.2
COc1ccc(NC2=C(C)C(=O)CC2)cc1 | -3.2 | -2.0
FC(F)(F)c1ccc(CSc2c[nH]c3ccccc23)cc1 | 87.0* | -8.1
Fc1ccccc1CN1CCc2nc(N3CCOCC3)ncc2C1 | 5.8 | 0.1
CNCC(O)Cn1c2ccccc2c2ccccc21 (centres undefined) | 13.4 | 4.0
Cc1ccc(-c2csc3c(=O)n(C(C)C)cnc23)cc1 | -4.6 | -7.2
COc1ccc(-c2c(O)c3ccc(O)cc3oc2=O)cc1 | 0.5 | 0.9
Cc1ccc(O)c(C=Nc2ccc(Br)c3cccnc23)c1 | 101.0* | -4.1
COc1cccc(C2C3=C(NCCN=C3c3ccc(Cl)cc3)C(=O)N2c2ccccc2)c1 (centres undefined) | 7.0 | 5.0
COc1ccccc1NC(=O)c1c(NC(=O)c2ccccc2Cl)sc2c1CCCC2 | -7.3 | -3.4
Cc1ccc(Cl)cc1NC(=O)C1CCN(C(=O)c2ccc(Cl)cc2Cl)CC1 | 11.1 | -6.3
COc1cc([N+](=O)[O-])cc2[nH]c(-c3ccccc3)cc12 | -2.0 | -3.2
Cc1cccn2c(=O)c3cc(S(=O)(=O)c4ccccc4)c(=N)n(C4CCCC4)c3nc12 | -3.0 | -15.9
COc1ccc2[nH]cc(CCN3CC(C(=O)Nc4ccc(C)cc4C)CC3=O)c2c1 (centres undefined) | 12.2 | -2.8
SMILES | mHTT-CaM PPI inh | Pf apPOL block
CN(C)c1oc(-c2ccc([N+](=O)[O-])cc2)nc1C#N | 0.0 | 4.2
COC(=O)c1cccc(C(=O)Nc2ccc(C)c(C)c2)n1 | -5.1 | 2.3
COc1ccc(CCNC(=O)C2c3ccccc3C(=O)N3CCc4ccccc4C23)cc1OC (centres undefined) | 7.0 | -1.4
CCC(=O)N1CCc2sc(S(=O)(=O)Nc3ccc(F)cc3)cc2C1 | 51.2* | -6.5
CN(CCNC(=O)Cn1c(=O)oc2ccccc21)Cc1ccccc1 | -8.0 | 2.6
O=C1OC(c2cccc(I)c2)=N/C1=C\c1ccccc1Br | 0.0 | 0.5
O=C(Oc1ccc2c(c1)OC(=CC1=Cc3ccccc3OC1)C2=O)c1cccs1 | 78.7* | -2.5
COc1ccc(/C=c2\sc3nc4c(C)cc(C)cc4n3c2=O)c(OC)c1 | -4.0 | -1.4
Cn1c(=O)n(C)c2cc(/C=C3\C(=O)NN(c4ccc(Br)cc4)C3=O)ccc21 | 2.0 | 5.3
O=C(c1cccc(CN2C(=O)C3CCCN3C(=O)c3ccccc32)c1)N1CCCCC1 (centres undefined) | -10.2 | 0.3
CC(C)(C)N=C1Nc2ccccc2CNC12CCN(C(=O)Cc1ccsc1)C2 (centres undefined) | 61.8* | 6.9
CNc1ccc(C(=O)N2CCOC(COc3ccc4c(c3)CCCC4)C2)cc1 (centres undefined) | 52.3* | -7.3
O=C1NN(c2ccc(Br)cc2)C(=O)/C1=C/c1cc([N+](=O)[O-])ccc1Cl | 89.0* | 0.7
CC(C)(C)N=C1Nc2ccccc2NC12CCCN(C(=O)c1ccncc1)C2 (centres undefined) | 17.9 | 16.5
Cc1ccc(C2=NC(=O)/C(=C/c3sccc3C)S2)cc1 | 53.0* | 4.5
Cn1nc(-c2nc(-c3cccc(F)c3)no2)c2c1CCN(C(=O)c1cccc(F)c1)C2 | 4.1 | -5.6
NNc1nnc(-c2ccccc2)c(-c2ccccc2)n1 | 100.1* | 1.4
CC(C)NC(=O)c1cc(N2CCCC2)n2nccc2n1 | -23.7 | -5.3
O=C(O)CCC(=O)Nc1nc2n(n1)C(c1ccccc1)C=C(c1ccc(Cl)cc1)N2 (centres undefined) | 31.0 | 2.3
Nc1c(Br)cc(O)c2c1C(=O)c1ccccc1C2=O | 83.0* | -5.9
O=C(Nc1cccnc1Cl)c1cc2nc(-c3cccs3)cc(C(F)(F)Cl)n2n1 | 7.0 | -2.8
CCOc1ccc(C(=O)N2CCc3cc(OC)c(OC)cc3C2COc2ccccc2OC)cc1 (centres undefined) | 73.2* | 1.4
Cc1nc2c(C(=O)NCc3ccccc3)cnn2c(C)c1Cc1ccc(Cl)cc1 | 35.0 | -9.0
COc1ccc2c(c1)c(CN1CCC(C(=O)NCc3ccccc3Cl)CC1)cn2C | 18.5 | -2.9
CCc1cc(C2CCCN2Cc2cccc(Cl)c2)on1 (centres undefined) | -24.8 | -5.0
SMILES | mHTT-CaM PPI inh | Pf apPOL block
CCc1noc(C2(NC(=O)c3cccc(F)c3)CCCCC2)n1 | -6.0 | -5.5
CC(C)c1ccc(/C=C2\C(=O)Nc3ccc(F)cc32)cc1 | 100.0* | -7.5
CCN1CCN(c2ncc3c(n2)CCN(Cc2cccc(Br)c2)C3)CC1 | 57.4* | 1.9
O=[N+]([O-])c1ccc(-c2nnn(CNc3ccccc3)n2)cc1 | 53.0* | -2.5
COC(=O)CCN1C(=O)C(=Cc2ccc(O)c(OC)c2)SC1=S | 21.3 | -17.5
CC(=O)N1CCc2sc(S(=O)(=O)NCc3ccccc3Cl)cc2C1 | 4.3 | -2.0
NC(=NOC(=O)c1csnc1-c1c(Cl)cccc1Cl)c1c(Cl)cccc1Cl | . | -3.2
CCOc1ccc2nc(C)cc(Nc3ccc(OCc4ccccc4Cl)cc3)c2c1 | 98.1* | -2.4
CCOc1cc(/C=C2\SC(=N)NC2=O)ccc1OC | 11.0 | -1.1
C=CSc1sc(Cl)c(N(C)Cc2ccccc2)c1[N+](=O)[O-] | 64.0* | -76.3
CC1=Nc2cc(C(=O)NCCCN3CCC(C)CC3)ccc2Sc2ccc(Cl)cc21 | 53.0* | -16.4
CCC(=O)NC(c1ccc(C)cc1)c1ccc2cccnc2c1O (centres undefined) | 100.0* | 0.4
COc1ccccc1C(=O)Oc1cc(C)[nH]c(=O)c1[N+](=O)[O-] | 8.5 | -6.4
O=C1C(=O)N(Cc2ccc(Cl)c(Cl)c2)c2ccc(Br)cc21 | 100.0* | 2.4
Cc1cc(C2CCCN2C(=O)Nc2ccc(Cl)cc2)on1 (centres undefined) | 5.7 | -6.3
Cn1nc(C(=O)NCc2ccc(F)cc2)c2c1CCN(C(=O)c1c(F)cccc1F)C2 | 8.7 | -13.9
